D3 ag: D3 dopamine receptor (human) agonism | D3R DiscoveRx beta-arrestin cells, luminescence, 90 min | max activation, % | 410,000 compounds, 0.58% hits | AID 652048; in the data active = max activation above about 30%; note: 0% is about no effect
Target sequence (P35462 whole entry, looked up): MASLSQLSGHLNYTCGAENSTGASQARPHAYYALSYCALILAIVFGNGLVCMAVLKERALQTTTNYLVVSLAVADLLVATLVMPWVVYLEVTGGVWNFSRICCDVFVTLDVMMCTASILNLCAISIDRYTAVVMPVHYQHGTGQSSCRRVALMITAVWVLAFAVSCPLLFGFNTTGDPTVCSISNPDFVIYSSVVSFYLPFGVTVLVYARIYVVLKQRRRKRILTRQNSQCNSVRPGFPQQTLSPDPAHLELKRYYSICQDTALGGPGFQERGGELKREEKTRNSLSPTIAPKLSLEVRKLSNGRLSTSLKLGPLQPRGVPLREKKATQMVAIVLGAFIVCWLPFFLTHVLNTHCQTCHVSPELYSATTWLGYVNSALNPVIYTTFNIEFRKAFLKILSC
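Cells at 1500/well, incubated overnight, then treated with pinned compounds (dopamine as control) for 90 min at 37 degrees C. DiscoveRx reagent added for 30 - 60 minutes at room temperature; luminescence read.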
a7 integrin act: activators of alpha7 integrin expression for muscular dystrophy | alpha7betagal myoblasts, beta-gal FDG fluorescence, 48 h | Potency, µM (titrated, usually from 38.3 µM), for inactives: at the highest dose activation, most hits filed as activators | 350,000 compounds, 0.064% hits | AID 624291;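 note: potency is the fitted concentration of half-maximal effect; 100% = response of the positive control SU9516; nearly all actives have a fitted effect of over 60% in size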
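alpha7betagal+/- myoblasts (passage 13, 250/well) treated 48 h at 37C with compounds at 1:260 dilution of DMSO stock. Lysed, then beta-galactosidase activity read as FDG fluorescence (ex 480/em 540) after 30 min, with pre-read for autofluorescence.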
D3 antag: blocks the human D3 dopamine receptor. D3R cells, DiscoveRx beta-arrestin luminescence, antagonist mode; hits give low values. P35462. 360,000 compounds, 2.5% hits. max response, negative = inhibition, %. AID 652054; in the data active = max response below about -50%; inconclusive = no clear call, values can overlap the other calls; note: % is set by controls: 0 for no effect and ±100 for the full control effect
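Cells expressing the human receptor were seeded at 1500 cells/well, incubated overnight at 37 degrees C in 5% CO2, then exposed to library compounds with dopamine controls for 90 minutes at 37 degrees C before luminescent detection.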
ATXN2 expr inh: inhibitors of ATXN2 expression; HEK-293 ATXN2-luciferase reporter, luminescence, 24 h; Potency, µM (series often up to 57 µM), for the others: top-dose activity change, negative = inhibition, actives largely listed as inhibitors; 360,000 compounds, 0.72% hits; AID 1745845; note: potency is the fitted concentration of half-maximal effect; % is set by controls: 0 for no effect and ±100 for the full control effect; nearly all actives have a fitted effect of over 55% in size
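qHTS (up to 57 uM final) was run with 24 h compound exposure of reporter cells at 37 °C. Each well was multiplexed: SteadyGlo luminescence measured ATXN2-luciferase expression after a fluorogenic Gly-Phe-AFC viability readout (25 uM final).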
S2 tox: reduces viability in counter-screen for ATXN expression inhibitors; S2 cells (HEK-293 line with an ATXN2-luciferase reporter) viability, CellTiter-Fluor protease fluorescence, 24 h; 400,000 compounds, 0.49% hits; Potency, µM (doses to about 56.7 µM), most hits filed as cytotoxic; note: potency is the fitted concentration of half-maximal effect; nearly all actives have a fitted effect of over 40% in size
IL1B secr inh: inhibitors of inflammasome signaling (IL-1 beta secretion). THP-1 LPS/ATP IL-1B secretion, AlphaLISA, 16 h; hits give low values. activity change, % at 57.5 µM. 360,000 compounds, 4.7% hits. AID 743279; in the data active = activity change below about -50%; inconclusive = mostly about -30% to -49%; note: % is set by controls: 0 for no effect and ±100 for the full control effect
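Secreted IL-1B measured by AlphaLISA bead assay after 16 h compound exposure of THP-1 cells; compounds (final up to 57.5 uM) added 1 h before LPS (250 ng/mL) and ATP (1.25 mM) stimulation; lower signal means less secretion.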
* hit, by the source's call. The list is not random: actives were taken first. Their share in the collection is about 7%. Unless noted, calls come from the whole dose curve; as a rule, active = well fitted curve in the direction sought with a large enough effect; inconclusive = small, poorly fitted or top-dose-only effect, or another doubt; inactive = no such curve, though single readings can be large; an effect the other way counts as inactive or inconclusive.

What do the screens show for `CC(C)CN1C(=O)C(=O)N(CC(=O)NCc2ccc3c(c2)OCO3)C1=O`?
D3 ag: -3; a7 integrin act: -14%; D3 antag: -52*; ATXN2 expr inh: 5%; S2 tox: inactive; IL1B secr inh: 12

What do the screens show for `Cc1ccc(CN(C)c2nc(-c3cccnc3)nc3ccccc23)o1`?
D3 ag: 1; a7 integrin act: -58%; D3 antag: 8; ATXN2 expr inh: inconclusive; S2 tox: inactive; IL1B secr inh: -28

Results for COc1ccc(/C(=C/Nc2cccc(Br)c2)C(C)=O)cc1OC ?
D3 ag: -22; a7 integrin act: 13%; D3 antag: -20; ATXN2 expr inh: -11%; S2 tox: inactive; IL1B secr inh: -84*

Results for C=CCNCCOCCOc1ccc(Cl)cc1C(C)(C)C ?
D3 ag: -20; a7 integrin act: -58%; D3 antag: -58*; ATXN2 expr inh: -37%; S2 tox: inconclusive; IL1B secr inh: -53*

Results for COc1cc(C2c3c([nH]c(=O)[nH]c3=O)Nc3ccc4ccccc4c32)cc(OC)c1OC (stereo not given) ?
D3 ag: -1; a7 integrin act: -10%; D3 antag: -10; ATXN2 expr inh: 5%; S2 tox: inactive; IL1B secr inh: -92*

What do the screens show for `O=C(OCc1cnc(Cl)s1)c1ccccc1Cl`?
D3 ag: 2; a7 integrin act: -9%; D3 antag: -1; ATXN2 expr inh: 8%; S2 tox: inactive; IL1B secr inh: -5

How did CN(C)c1ccc(C(=O)/C=C/c2ccco2)cc1 do in these assays?
D3 ag: -1; a7 integrin act: 0%; D3 antag: -3; ATXN2 expr inh: 100%; S2 tox: inactive; IL1B secr inh: -101*

How did CCn1c(C)c(C)c2cc(C(=O)NCCCN3CCCCCC3)ccc21 do in these assays?
D3 ag: -19; a7 integrin act: -63%; D3 antag: -29; ATXN2 expr inh: -10%; S2 tox: inactive; IL1B secr inh: inconclusive

How did Cc1ccccc1NC(=O)CN1C(=O)N/C(=C\c2ccc(N3CCOCC3)c(F)c2)C1=O do in these assays?
D3 ag: 2; a7 integrin act: -20%; D3 antag: -7; ATXN2 expr inh: -4%; S2 tox: inactive; IL1B secr inh: 18

How did Cc1ccccc1NS(=O)(=O)c1ccc(C(=O)N2CCCC(C(F)(F)F)C2)cc1 (stereo not given) do in these assays?
D3 ag: -4; a7 integrin act: 39%; D3 antag: -15; ATXN2 expr inh: -11%; S2 tox: inactive; IL1B secr inh: -2

Results for O=C(O)c1cccc(Nc2cc(Cl)c3nonc3c2[N+](=O)[O-])c1 ?
D3 ag: -10; a7 integrin act: 10%; D3 antag: inconclusive; S2 tox: inconclusive; IL1B secr inh: -4

Results for CN(C)/C=C/C(=O)c1ccc(Cl)c([N+](=O)[O-])c1 ?
D3 ag: -5; a7 integrin act: -38%; D3 antag: -7; ATXN2 expr inh: -5%; S2 tox: inactive; IL1B secr inh: -96*

How did c1ccc(SCCN2CCN(c3ccccc3)CC2)cc1 do in these assays?
D3 ag: -8; a7 integrin act: inconclusive; D3 antag: -103*; ATXN2 expr inh: 4%; S2 tox: inactive; IL1B secr inh: -1

What do the screens show for `CCC(=O)N1CCN(c2nc(CC)nc3sc4c(c23)CCCC4)CC1`?
D3 ag: 19; a7 integrin act: -18%; D3 antag: 3; ATXN2 expr inh: 4%; S2 tox: inactive; IL1B secr inh: -23

Results for Cc1ccc(F)cc1NC(=O)CCc1c(C)nn(-c2ccc(N3CCOCC3)nn2)c1C ?
D3 ag: -12; ATXN2 expr inh: 9%; S2 tox: inactive

What do the screens show for `COc1ccc(C2CC(=O)C3=C(C2)NC(C)=C(C#N)C3c2ccc(N(C)C)cc2)cc1` (stereo not given)?
D3 ag: -9; a7 integrin act: 0%; D3 antag: inconclusive; ATXN2 expr inh: -13%; S2 tox: inactive; IL1B secr inh: -66*

How did Cc1cccc(N2C(S)=C(C#N)C(=O)NC23CCCCC3)c1 do in these assays?
D3 ag: -14; a7 integrin act: 2%; D3 antag: -18; ATXN2 expr inh: -5%; S2 tox: inactive; IL1B secr inh: -78*

What do the screens show for `CCOc1ccc(S(=O)(=O)N2CCOCC2)cc1NC(=O)CN1C(=O)NC(C)(c2ccc(C)cc2)C1=O` (stereo not given)?
D3 ag: 2; a7 integrin act: -3%; D3 antag: -2; ATXN2 expr inh: 1%; S2 tox: inactive; IL1B secr inh: -11

Results for O=C(COC(=O)c1cc([N+](=O)[O-])ccc1N1CCOCC1)Nc1ccc(Cl)cn1 ?
D3 ag: 1; a7 integrin act: -3%; D3 antag: -4; ATXN2 expr inh: 7.1µM*; S2 tox: inconclusive; IL1B secr inh: -9

Results for CNC(=O)/C(C#N)=C/c1cccc(Oc2ccccc2)c1 ?
D3 ag: 1; a7 integrin act: -15%; D3 antag: -12; ATXN2 expr inh: -7%; S2 tox: inactive; IL1B secr inh: -102*

What do the screens show for `O=c1c(-c2cc(-c3ccc(Cl)cc3)nc3c2COc2ccccc2-3)coc2ccccc12`?
D3 ag: -16; ATXN2 expr inh: 9%; S2 tox: inactive

Results for O=C1C=CN2CCCCC2CC1 (stereo not given) ?
D3 ag: 4; a7 integrin act: -22%; D3 antag: 13; ATXN2 expr inh: -8%; S2 tox: inactive; IL1B secr inh: 66

Results for Cc1ccc(S(=O)(=O)c2cc3c(=O)n4ccccc4nc3n(Cc3ccco3)c2=N)cc1C ?
D3 ag: -1; a7 integrin act: -10%; D3 antag: -25; ATXN2 expr inh: -28%; S2 tox: inactive; IL1B secr inh: -24

Results for CC(C)C(N)c1csc(Nc2cc(Oc3ccccc3)ncn2)n1 (stereo not given) ?
D3 ag: 4; D3 antag: 37; ATXN2 expr inh: -13%; S2 tox: inconclusive; IL1B secr inh: -91*

How did CCN(CC)c1ccc(N=C2C(=O)Nc3ccccc32)cc1 do in these assays?
D3 ag: -5; a7 integrin act: 0%; D3 antag: -14; ATXN2 expr inh: inconclusive; S2 tox: inconclusive; IL1B secr inh: -89*

What do the screens show for `CC(=NO)c1cc(Br)c2cccc3c2c1CC3`?
D3 ag: 4; a7 integrin act: -4%; D3 antag: 30; S2 tox: inactive; IL1B secr inh: -9

Source: PubChem BioAssay
